# “And” between values parts separate entries of the source, which are not always exact repeats. Identical values can stand only once. Unmarked numbers belong to inactive results. Some of the results follow. The source made the active and inactive calls.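 Rule for the calls, unless noted: active = mean inhibition above 46.68%, the untreated control wells mean plus 3 SD; inactive = the rest.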
# What was measured:
# [1] = target: Nuclear receptor coactivator 3 (Homo sapiens) (UniProt Q9Y6Q9); assay: SRC3 coactivator transcriptional activity inhibitors, confirmation, cell-based, luminescence, quadruplicate (AID 588792;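 active = mean inhibition over 43.08%, the solvent-only control mean plus 3 SD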;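 note: 0% = DMSO treated cells and 100% = gossypol at 36 µM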); details: HEK293 GAL4-SRC3 luciferase reporter, at 3.6 µM, hits give high values
# [2] = system: transactivating tegument protein VP16 (Human herpesvirus 1), Gal4-VP16 luciferase reporter; assay: VP16 transactivation inhibitors, counter-screen for SRC3 inhibitor project, cell-based, luminescence, high throughput (AID 588794; in the data active = inhibition above about 30%); details: mammalian cells, VP16-driven luciferase reporter luminescence; at 3.6 µM; hits give high values
# [3] = target: Nuclear receptor coactivator 1 (Homo sapiens) (UniProt Q15788); assay: SRC1 coactivator transcriptional activity inhibitors, confirmation, cell-based, luminescence, quadruplicate (AID 588820); details: HEK293 GAL4-SRC1 luciferase reporter, at 3.6 µM, hits give high values;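 note: 0% = DMSO wells and 100% = gossypol 36 µM treated wells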
# Sequence of Nuclear receptor coactivator 1 (Homo sapiens) (Q15788 whole entry, looked up, the tested form may be a part): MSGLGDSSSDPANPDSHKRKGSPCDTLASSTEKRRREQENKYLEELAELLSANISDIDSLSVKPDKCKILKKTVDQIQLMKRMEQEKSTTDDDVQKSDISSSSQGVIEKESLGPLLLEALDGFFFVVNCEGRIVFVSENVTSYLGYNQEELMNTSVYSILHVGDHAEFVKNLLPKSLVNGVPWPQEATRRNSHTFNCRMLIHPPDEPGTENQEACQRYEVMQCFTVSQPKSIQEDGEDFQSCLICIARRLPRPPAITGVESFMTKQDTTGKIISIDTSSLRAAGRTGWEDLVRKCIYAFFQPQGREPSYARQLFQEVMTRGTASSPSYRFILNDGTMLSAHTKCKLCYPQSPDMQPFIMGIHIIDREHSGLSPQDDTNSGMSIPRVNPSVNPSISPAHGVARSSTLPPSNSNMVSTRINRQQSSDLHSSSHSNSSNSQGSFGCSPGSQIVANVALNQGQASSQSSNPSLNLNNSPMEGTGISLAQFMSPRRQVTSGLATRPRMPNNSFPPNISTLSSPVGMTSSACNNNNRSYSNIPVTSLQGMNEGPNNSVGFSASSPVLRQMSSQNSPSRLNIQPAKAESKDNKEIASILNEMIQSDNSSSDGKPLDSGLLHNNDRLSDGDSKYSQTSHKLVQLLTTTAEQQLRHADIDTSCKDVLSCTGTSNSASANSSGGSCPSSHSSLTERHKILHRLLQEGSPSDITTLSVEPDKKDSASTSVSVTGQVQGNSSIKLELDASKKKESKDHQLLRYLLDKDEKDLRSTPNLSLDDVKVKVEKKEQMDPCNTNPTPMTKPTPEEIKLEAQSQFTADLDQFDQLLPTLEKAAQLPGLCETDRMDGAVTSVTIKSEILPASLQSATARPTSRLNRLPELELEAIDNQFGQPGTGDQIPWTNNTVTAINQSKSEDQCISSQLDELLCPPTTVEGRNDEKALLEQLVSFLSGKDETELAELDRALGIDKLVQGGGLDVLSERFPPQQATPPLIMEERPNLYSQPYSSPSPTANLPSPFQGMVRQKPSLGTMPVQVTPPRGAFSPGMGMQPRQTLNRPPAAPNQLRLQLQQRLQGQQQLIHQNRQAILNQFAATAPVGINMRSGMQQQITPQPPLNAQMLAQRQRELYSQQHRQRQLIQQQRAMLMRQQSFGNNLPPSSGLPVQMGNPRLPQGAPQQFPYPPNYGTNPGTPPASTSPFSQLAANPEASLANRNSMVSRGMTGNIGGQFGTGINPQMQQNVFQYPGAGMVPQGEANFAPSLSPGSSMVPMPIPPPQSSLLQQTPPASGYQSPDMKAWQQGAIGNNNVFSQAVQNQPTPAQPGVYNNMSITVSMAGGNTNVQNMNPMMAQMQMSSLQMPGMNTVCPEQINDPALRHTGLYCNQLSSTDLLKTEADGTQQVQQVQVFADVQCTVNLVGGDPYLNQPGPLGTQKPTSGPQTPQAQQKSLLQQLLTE
# [4] = VP16 transactivation inhibitors, counter-screen for SRC1 inhibitor project, cell-based, luminescence, high throughput (AID 588824; in the data active = inhibition above about 25%); details: cell-based VP16 transactivation luciferase luminescence; at 3.6 µM; hits give high values
# [5] = StAR promoter reporter inhibitors, counter-screen for LRH-1 inverse agonist project, cell-based, luminescence, high throughput (AID 651611; in the data active = inhibition above about 28%); details: StAR promoter luciferase reporter counterscreen, at 3.6 µM, hits give high values
# [6] = target: Nuclear receptor subfamily 5 group A member 2 (Homo sapiens) (UniProt O00482); assay: LRH-1 (NR5A2) inverse agonists, retest, confirmation, cell-based, luminescence (AID 651613; in the data active = inhibition above about 42%;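 note: HEK293T cells co-transfected with LRH-1 and StAR promoter luciferase reporter; 0% = vehicle wells and 100% = parental cells lacking receptor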); details: cell-based LRH-1 luciferase reporter, inverse agonism; at 3.6 µM; hits give high values
# Sequence of Nuclear receptor subfamily 5 group A member 2 (Homo sapiens) (O00482 whole entry, looked up): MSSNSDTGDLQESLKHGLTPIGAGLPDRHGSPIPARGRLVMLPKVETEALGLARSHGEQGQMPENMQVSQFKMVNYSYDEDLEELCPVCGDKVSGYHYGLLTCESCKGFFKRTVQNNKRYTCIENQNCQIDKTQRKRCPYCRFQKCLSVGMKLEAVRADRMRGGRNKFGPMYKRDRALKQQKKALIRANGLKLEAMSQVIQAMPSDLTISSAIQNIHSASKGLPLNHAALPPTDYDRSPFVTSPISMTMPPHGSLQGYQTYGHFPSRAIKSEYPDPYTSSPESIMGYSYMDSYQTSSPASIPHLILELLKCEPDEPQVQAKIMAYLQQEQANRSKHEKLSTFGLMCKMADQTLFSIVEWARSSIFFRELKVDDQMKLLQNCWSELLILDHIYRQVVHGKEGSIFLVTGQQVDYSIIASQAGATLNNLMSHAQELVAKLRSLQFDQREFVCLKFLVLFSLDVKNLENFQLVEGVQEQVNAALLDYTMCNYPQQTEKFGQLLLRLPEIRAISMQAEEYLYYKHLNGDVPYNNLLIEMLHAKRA
# [7] = target: Steroidogenic factor 1 (Homo sapiens) (UniProt Q13285); assay: SF1 (NR5A1) inverse agonists, counter-screen for LRH-1 inverse agonist project, cell-based, luminescence, high throughput (AID 651614; in the data active = inhibition above about 44%;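 note: cells cotransfected with StAR promoter reporter and SF1 expression vector; 0% = vehicle on cells with receptor and 100% = vehicle on cells lacking receptor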); details: cell-based SF1 luciferase reporter, at 3.6 µM, hits give high values
# Sequence of Steroidogenic factor 1 (Homo sapiens) (Q13285 whole entry, looked up, the tested form may be a part): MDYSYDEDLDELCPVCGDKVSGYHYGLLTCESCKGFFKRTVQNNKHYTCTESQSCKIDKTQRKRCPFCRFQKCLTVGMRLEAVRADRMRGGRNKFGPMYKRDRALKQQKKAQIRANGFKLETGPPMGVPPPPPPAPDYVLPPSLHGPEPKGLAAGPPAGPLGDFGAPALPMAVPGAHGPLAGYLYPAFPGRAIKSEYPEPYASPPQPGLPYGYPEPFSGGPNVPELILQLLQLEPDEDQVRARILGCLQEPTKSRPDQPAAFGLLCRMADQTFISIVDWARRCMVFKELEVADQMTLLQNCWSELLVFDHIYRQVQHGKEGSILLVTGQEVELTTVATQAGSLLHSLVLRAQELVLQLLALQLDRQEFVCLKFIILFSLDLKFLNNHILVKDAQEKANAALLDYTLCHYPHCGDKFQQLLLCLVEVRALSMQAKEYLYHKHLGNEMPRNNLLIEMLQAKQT
# [8] = VP16 transactivation reporter inhibitors, counter-screen for LRH-1 inverse agonist project, cell-based, luminescence, high throughput (AID 651615; in the data active = inhibition above about 33%); details: Gal4-VP16 luciferase reporter cells, at 3.6 µM, hits give high values
# [9] = system: transactivating tegument protein VP16 (Human herpesvirus 1); assay: VP16 transactivation reporter inhibitors, counter-screen for SRC2 inhibitor project, cell-based, luminescence, single concentration (AID 652007; in the data active = inhibition above about 36%); details: cell-based VP16 transactivation luciferase reporter, at 8.9 µM, hits give high values
# [10] = target: Nuclear receptor coactivator 2 (Homo sapiens) (UniProt Q15596); assay: SRC2 coactivator transcriptional activity inhibitors, confirmation, cell-based, luminescence, HEK293, triplicate (AID 652008;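 active = mean inhibition above 46.5%, the solvent-only control mean plus 3 SD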;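 note: 0% = DMSO-treated cells and 100% = Gossypol at 36 µM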); details: HEK293 GAL4-SRC2 luciferase reporter, at 8.9 µM, hits give high values
# Sequence of Nuclear receptor coactivator 2 (Homo sapiens) (Q15596 whole entry, looked up, the tested form may be a part): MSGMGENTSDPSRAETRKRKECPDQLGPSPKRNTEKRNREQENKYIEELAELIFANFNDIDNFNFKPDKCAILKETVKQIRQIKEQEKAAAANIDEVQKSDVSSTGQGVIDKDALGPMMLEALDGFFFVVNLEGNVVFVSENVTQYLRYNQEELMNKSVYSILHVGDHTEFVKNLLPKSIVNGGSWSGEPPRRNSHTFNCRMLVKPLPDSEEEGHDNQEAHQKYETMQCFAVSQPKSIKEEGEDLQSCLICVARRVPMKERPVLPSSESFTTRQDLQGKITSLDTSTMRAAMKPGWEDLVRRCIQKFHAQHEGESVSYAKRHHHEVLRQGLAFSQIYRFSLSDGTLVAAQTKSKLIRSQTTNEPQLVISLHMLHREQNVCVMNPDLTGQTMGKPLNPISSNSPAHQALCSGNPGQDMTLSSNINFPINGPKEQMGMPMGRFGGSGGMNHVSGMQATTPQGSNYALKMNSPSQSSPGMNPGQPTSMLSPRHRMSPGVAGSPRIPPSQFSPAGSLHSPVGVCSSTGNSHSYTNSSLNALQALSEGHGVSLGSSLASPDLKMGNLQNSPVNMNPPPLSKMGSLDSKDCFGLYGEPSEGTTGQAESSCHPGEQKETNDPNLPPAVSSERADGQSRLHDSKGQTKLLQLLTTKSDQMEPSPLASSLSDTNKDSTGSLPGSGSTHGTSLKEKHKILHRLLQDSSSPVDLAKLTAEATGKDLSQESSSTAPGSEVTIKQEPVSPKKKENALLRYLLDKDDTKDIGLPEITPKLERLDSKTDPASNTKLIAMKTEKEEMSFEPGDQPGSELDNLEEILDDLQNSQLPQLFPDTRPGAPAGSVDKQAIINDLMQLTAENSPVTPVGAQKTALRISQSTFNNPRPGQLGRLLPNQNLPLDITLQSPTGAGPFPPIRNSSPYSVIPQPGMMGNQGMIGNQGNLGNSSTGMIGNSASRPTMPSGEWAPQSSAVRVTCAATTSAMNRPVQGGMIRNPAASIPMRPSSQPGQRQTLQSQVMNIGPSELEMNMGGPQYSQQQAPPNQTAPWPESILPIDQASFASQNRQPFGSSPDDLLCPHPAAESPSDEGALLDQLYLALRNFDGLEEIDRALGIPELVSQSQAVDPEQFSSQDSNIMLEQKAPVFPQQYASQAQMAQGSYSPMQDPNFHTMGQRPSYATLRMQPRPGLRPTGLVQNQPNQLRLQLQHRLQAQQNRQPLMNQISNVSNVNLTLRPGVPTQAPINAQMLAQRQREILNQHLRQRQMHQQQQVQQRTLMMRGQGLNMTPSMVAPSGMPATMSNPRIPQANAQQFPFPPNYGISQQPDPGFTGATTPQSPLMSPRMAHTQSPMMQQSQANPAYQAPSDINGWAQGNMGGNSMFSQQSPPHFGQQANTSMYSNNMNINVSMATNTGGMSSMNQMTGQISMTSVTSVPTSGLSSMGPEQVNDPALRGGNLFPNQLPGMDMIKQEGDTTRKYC
# [11] = Gal4-VP16 luciferase reporter inhibitors, counter-screen for COUP-TFII antagonist project, cell-based, luminescence, HEK293 (AID 687007; in the data active = inhibition above about 13%); details: at 8.5 µM, hits give high values
# [12] = target: COUP transcription factor 2 (Homo sapiens) (UniProt P24468); assay: NR2F2 transcriptional activity inhibitors, confirmation, cell-based, luciferase reporter, HEK293, triplicate (AID 687008;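 active = mean inhibition over three repeats above a set limit taken from the earlier primary screen, cut at about 38% in these data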;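 note: 100% = cells given the luciferase reporter alone without the COUP-TF2 vector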); details: HEK293 NGFI-A luciferase reporter, luminescence; at 8.5 µM; hits give high values
# Sequence of COUP transcription factor 2 (Homo sapiens) (P24468 whole entry, looked up): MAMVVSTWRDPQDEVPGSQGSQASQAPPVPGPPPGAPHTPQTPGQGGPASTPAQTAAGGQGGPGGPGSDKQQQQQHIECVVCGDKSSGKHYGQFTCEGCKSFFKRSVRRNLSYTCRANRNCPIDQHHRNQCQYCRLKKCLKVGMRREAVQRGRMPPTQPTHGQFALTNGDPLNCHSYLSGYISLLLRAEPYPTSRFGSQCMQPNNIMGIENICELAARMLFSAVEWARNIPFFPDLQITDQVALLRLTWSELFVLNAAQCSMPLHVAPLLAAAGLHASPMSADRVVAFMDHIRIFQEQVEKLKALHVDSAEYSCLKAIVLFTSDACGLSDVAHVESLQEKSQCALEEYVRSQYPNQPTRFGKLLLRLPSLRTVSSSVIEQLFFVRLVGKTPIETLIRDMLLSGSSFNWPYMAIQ
SMILES,inhibition [1],inhibition [2],inhibition [3],inhibition [4],inhibition [5],inhibition [6],inhibition [7],inhibition [8],inhibition [9],inhibition [10],inhibition [11],inhibition [12]
CC(=O)OC1(C)CC(C)C(=O)C(C(O)CC2CC(=O)NC(=O)C2)C1 (configuration not stated),98% (active),96.7% (active),93.5% (active),95.6% (active),94.8% (active),110% (active),97.5% (active),95.8% (active),80.1% (active),71.5% (active),,
C[C@@H]1O[C@@H](O[C@@H]2C=C3CCC4C(CC[C@]5(C)[C@@H](c6ccc(=O)oc6)CC[C@]45O)[C@@]3(C)CC2)[C@H](O)[C@H](O)[C@H]1O (some centres not stated),97.5% (active),90.9% (active),84.9% (active),89.9% (active),97% (active),110% (active),98.9% (active),96.5% (active),74.1% (active),60.1% (active),,
NC(=O)c1cn(C2OC(CO)C(O)C2O)c2ncnc(N)c12 (configuration not stated),96.2% (active) and 97.7% (active),97.7% (active) and 97.3% (active),90% (active) and 90.1% (active),97.9% (active) and 96% (active),94.2% (active) and 95% (active),109% (active) and 110% (active),96.8% (active) and 98% (active),95.5% (active) and 97.3% (active),65% (active) and 66.1% (active),67.3% (active) and 73.3% (active),,
O=C1CN=C(c2ccc[nH]2)c2cc(Cl)ccc2N1,76% (active),57.9% (active),53.3% (active),57.5% (active),,,,,30.2%,44%,,
COC1C(O)C(C)OC(OC2CCC3(C=O)C(CCC4C3CCC3(C)C(C5=CC(=O)OC5)CCC43O)C2)C1O (configuration not stated),96.8% (active),89.2% (active),81.5% (active),88.7% (active),93.6% (active),110% (active),97.2% (active),93% (active),,,51% (active),76.3% (active)
CC(=O)OCC12CC(OC(=O)CC(C)C)C(C)=CC1OC1C(O)C(OC(C)=O)C2(C)C12CO2 (configuration not stated),95.1% (active),91.9% (active),88.5% (active),88.9% (active),97% (active),110% (active),98.3% (active),97.8% (active),79.1% (active),75.4% (active),,
Nc1ncnc2c1ccn2[C@@H]1O[C@H](CO)[C@@H](O)[C@H]1O,93.6% (active),89.5% (active),53.4% (active),86.8% (active),90.9% (active),107% (active),94.2% (active),93.6% (active),55.5% (active),58.3% (active),,
O=C1NC2C(=CC(O)C(O)C2O)c2cc3c(c(O)c21)OCO3 (configuration not stated),97.4% (active),96.1% (active),94.7% (active),94.7% (active),95.7% (active),109% (active),98% (active),96% (active),79.3% (active),75.6% (active),,
O=[N+]([O-])c1ccc(N(CCO)CCO)c2c1no[n+]2[O-],52.6% (active),27.8%,29.1%,14.5%,70.7% (active),76.2% (active),74.4% (active),28.9%,29.9%,56.3% (active),,
C[C@]12CCC3C(CCC4=CC(O)CC[C@@]43/C=N/O)C1(O)CCC2C1=CC(=O)OC1 (some centres not stated),95.1% (active),79.7% (active),49.1% (active),77.8% (active),94.8% (active),108% (active),97% (active),82.5% (active),63.6% (active),11.4%,,
C=Cc1cc(OC)c2c(c1)c(=O)oc1c2cc(OC)c2c(O)ccc(C3OC(C)C(O)C(C)(O)C3O)c21 (configuration not stated),46.1% (active),88.3% (active),-23.3%,88% (active),,,,,42.7% (active),-166%,,
CC(=O)OC1CC(OC2C(O)CC(OC3C(O)CC(OC4CCC5(C)C(CCC6C5CCC5(C)C(C7=CC(=O)OC7)C(O)CC65O)C4)OC3C)OC2C)OC(C)C1OC1OC(CO)C(O)C(O)C1O (configuration not stated),93.4% (active),79.7% (active),39.1%,72.8% (active),97.7% (active),111% (active),99.3% (active),85.1% (active),61.8% (active),13.5%,,
CC12CCC3C(CCC4(O)CC(O)CCC34C=NO)C1(O)CCC2C1=COC(=O)C1 (configuration not stated),94.5% (active),84.4% (active),61.1% (active),82.2% (active),96.3% (active),110% (active),98.2% (active),89.2% (active),54.3% (active),29.4%,,
CCC1CN2CCc3cc(OC)c(OC)cc3C2CC1CC1NCCc2c1[nH]c1ccc(O)cc21 (configuration not stated),98% (active),96.7% (active),95.4% (active),95.9% (active),95.7% (active),110% (active),98.3% (active),98.7% (active),78.1% (active),73.4% (active),,
